High-throughput results (PubChem)
In the library only some 1.3% were active in any assay of this set; here they are far more common.
LYPLA1 counter: LYPLA1 inhibitors, primary screen, counter-screen for PME1 inhibitor project, biochemical, fluorescence polarization, FP-Rh probe ABPP; recombinant LYPLA1; 320,000 compounds, 0.16% hits; Acyl-protein thioesterase 1 (Homo sapiens), O75608; AID 2174, 2009; inhibition, % at 5.9 µM;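 active = inhibition above the mean of all tested compounds plus 3 SD, set per campaign, cut at about 14% in these data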;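 also: inhibitors block serine hydrolase probe labeling of LYPLA1 so polarization falls; 0% = enzyme with DMSO and 100% = wells lacking LYPLA1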
Target sequence (O75608 whole entry, looked up): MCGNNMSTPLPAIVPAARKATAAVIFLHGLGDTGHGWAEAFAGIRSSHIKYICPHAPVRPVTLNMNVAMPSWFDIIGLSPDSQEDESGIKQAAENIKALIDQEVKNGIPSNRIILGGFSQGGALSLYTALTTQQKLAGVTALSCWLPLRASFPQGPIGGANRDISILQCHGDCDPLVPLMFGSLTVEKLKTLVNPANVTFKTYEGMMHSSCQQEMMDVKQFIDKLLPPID
PME-1 inh: PME-1 inhibitors via competitive probe labeling, primary screen, biochemical, fluorescence polarization, FP-Rh probe, HTS; Protein phosphatase methylesterase 1 (Homo sapiens), Q9Y570; recombinant PME-1; inhibition, % at 5.9 µM; 320,000 compounds, 0.53% hits;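 active = inhibition above the campaign mean of all compounds plus 3 SD, cut at about 26% in these data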;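 also: competitive labeling of PME-1 active site by serine hydrolase directed probe; 0% = PME-1 with DMSO and 100% = wells lacking PME-1 enzyme; inhibitors block probe labeling so polarization falls and inhibition rises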
PREPL inhibitor: PREPL enzyme inhibitors, primary screen, biochemical, fluorescence polarization; inhibition, % at 5.96 µM; Prolyl endopeptidase-like (Homo sapiens), Q4J6C6; AID 2751, 2010; recombinant PREPL, fluorescence polarization activity-based probe; 320,000 compounds, 0.68% hits; in the data active = inhibition above about 43%;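 also: 0% = enzyme with DMSO and 100% = wells lacking enzyme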
Fam108B inh: mouse Fam108B serine hydrolase inhibitors, primary screen, counter-screen for RBBP9 inhibitor project, biochemical, fluorescence polarization | recombinant Fam108B, FP-Rh probe fluorescence polarization | inhibition, % at 9.51 µM | 300,000 compounds, 0.33% hits;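 active = inhibition above the screen mean inhibition plus 3 SD, computed separately per campaign, cut at about 18% in these data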;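 also: inhibitors lower polarization as less probe binds the enzyme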
LYPLA2 inh: LYPLA2 inhibitors, primary screen, counter-screen for PME1 inhibitor project, biochemical, fluorescence polarization, FP-Rh probe ABPP | inhibition, % at 5.9 µM | 320,000 compounds, 0.38% hits | recombinant LYPLA2 | Acyl-protein thioesterase 2 (Homo sapiens), O95372;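 active = inhibition above the screen-wide mean plus 3 SD, limit set per campaign, cut at about 26% in these data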;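 also: 0% = LYPLA2 with DMSO and 100% = wells lacking LYPLA2 enzyme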
* = called active by the depositor; / = not tested or not shown.

SMILES	LYPLA1 counter	PME-1 inh	PREPL inhibitor	Fam108B inh	LYPLA2 inh
CCN1CCN(CCC(=O)Nc2ccccc2C)CC1	3	0	1	4	-1
COc1ccc(C(=O)O/N=C(/c2ccccc2)c2ccncc2)cc1	-1	-1	87*	2	-4
CSCC(=O)N1CCCC(N2CCN(c3cccc(C(F)(F)F)c3)CC2)C1 (configuration not stated)	-2	1	-4	0	15
COc1ccc(C)cc1NC(=O)NNC(=O)c1cc2ccccc2cc1O	-14	26*	22	12	-8
CSCC[C@H](NC(=O)[C@@H]1Cc2ccccc2CN1)C(=O)NC[C@H]1CC[C@H](C(=O)O)CC1	1	1	11	1	7
CCN=C1SC(C(=O)Nc2cccc(C)c2)CC(=O)N1CC (configuration not stated)	-4	-10	11	-3	7
N#C/C(=C\c1ccc(O)c(O)c1)C(=O)Nc1cccc2ncccc12	-14	28*	29	13	-9
Cc1ccc(S(=O)(=O)Nc2cc(C)c(O)cc2C)cc1	-1	4	16	6	0
Cc1ccc(S(=O)(=O)Oc2cccc(/C=N/Nc3ccc(C(=O)O)cc3)c2)cc1	5	31*	12	18	10
CCCCCCC(=O)NNC(=O)CC(=O)Nc1ccccc1C(=O)O	-2	-3	8	3	-6
Oc1[nH]c2ccccc2c1N=Nc1nc2ccccc2s1	3	29*	7	5	8
CCCCC(=O)NC(c1ccccc1Cl)c1c(O)ccc2ccccc12 (configuration not stated)	-6	45*	9	1	-3
O=S(=O)(Nc1nc(-c2sccc2Cl)cs1)c1cc(Cl)ccc1Cl	-2	13	1	29*	-5
CC(C)(C)n1nnnc1C(c1cccs1)N(Cc1cccnc1)Cc1ccco1 (configuration not stated)	-3	30*	6	-1	1
Cc1cccc(C)c1NC(=O)COC(=O)c1ccccc1Nc1ccccc1	-3	-3	2	-3	-7
COc1ccc(-c2nc(NC(=O)c3[nH]c(C)c(C(C)=O)c3C)sc2C)cc1	-7	47*	21	16	-2
COc1cccc(N=Nc2c(=O)[nH]n3c(=O)c4c([nH]c23)CCC4)c1	3	36*	4	5	-3
O=C(Nc1nc(-c2ccc(Cl)cc2)cs1)NC1CCCCC1	-19	23	6	1	-18
Clc1ccc2c(N/N=C/c3ccccc3Br)ccnc2c1	-3	-1	4	-21	-1
CN1/C(=C\C=Nc2ccc3ccccc3c2)C(C)(C)c2ccccc21	-4	4	42	3	-3
O=C(CCCn1c(=O)[nH]c2ccccc2c1=O)Nc1ccc(F)cc1	-2	13	9	2	-5
O=C1c2cccc3c(N4CCCCC4)ccc(c23)C(=O)N1c1cccc(O)c1	-22	27*	-1	-22	-28
Cc1c(N=c2c(=O)c3ccccc3c2=O)c(=O)n(-c2ccccc2)n1C	0	-7	43*	1	-1
C#CCOCCOCCOCCNc1nc(N2CCN(C(=O)[C@H](CCCCN)n3cc([C@@H](N)[C@H](C)CC)nn3)CC2)nc(N2CCN(C(=O)[C@H](CCC(=O)O)n3cc([C@@H](N)CCSC)nn3)CC2)n1	/	/	10	/	/
CC(C)(C)c1ccc(NC(=O)COC(=O)c2ccc([N+](=O)[O-])s2)cc1	0	33*	24	12	16
SMILES	LYPLA1 counter	PME-1 inh	PREPL inhibitor	Fam108B inh	LYPLA2 inh
CC(=O)c1ccc(N2CCN(C(=S)Nc3ccc(Oc4ccccc4)cc3)CC2)cc1	5	2	10	-3	32*
C#CCOCCOCCOCCNc1nc(N2CCN(C(=O)CCCCCCCCCCNC(=O)[C@H]([C@@H](C)CC)n3cc(CCCCN=C(N)N)nn3)CC2)nc(N2CCN(C(=O)CCCCCCCCCCNC(=O)[C@H](CCCCN)n3cc(C[C@@H](C)CC)nn3)CC2)n1	-7	-10	57*	-10	20
CCOc1ccc(NC(=O)CN(C)C(=O)c2c(-c3c(F)cccc3Cl)noc2C)cc1OCC	4	-2	10	2	-6
Cc1ccc2sc(N(CCCN(C)C)C(=O)CCS(=O)(=O)c3ccccc3)nc2c1C	1	-1	-24	-2	4
O=C(O/N=C\c1ccc(N2CCCCC2)c([N+](=O)[O-])c1)c1cccc(C(F)(F)F)c1	0	5	9	4	9
COc1cccc(-c2nc(NC3CCCC3)c3ccccc3n2)c1O	-5	27*	22	15	0
COc1ccc(OCC(=O)N/N=C2\CCCCc3ccccc32)cc1	2	1	-11	-3	-3
COc1ccc(/C=C/c2c(-c3ccc(OC)cc3)oc3cccnc23)cc1	-3	27*	-4	1	0
